High-throughput results as filed in PubChem BioAssay.
Compounds with a hit are over-represented: about 2% of the library has one in this group of screens.
PKD1 inh: blocks activity of human protein kinase D1 | inhibition, % (no concentration beside the values) | PKD1 kinase fluorescence polarization assay | 0.056% of 200,000 active | Q15139; in the data active means inhibition above about 50%
Efa HMGR inh: E. faecalis class II HMG-CoA reductase inhibition; purified E. faecalis HMGR, NADPH absorbance 340 nm kinetic; inhibition, % at 10 µM; 0.41% of 190,000 active;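 active means inhibition above a set limit, the median over all tested compounds plus 3 SD, cut at about 9.5% in these data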;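 further: enzyme runs in reverse so mevalonate oxidation gives rising NADPH absorbance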
Wee1 degr inh: human Wee1 degradation inhibition, primary screen; HeLa Luc-Wee1K328M stability, luciferase luminescence; 100% = proteasome inhibitor MG132 effect; reporter increase, % at 5 µM; 1.2% of 220,000 active; P30291;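 active means activation above the mean of all tested compounds plus 3 SD, set per screening run, cut at about 8.8% in these data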;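 further: cells exposed to compound for 20 h before luminescence read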
Target sequence (P30291 whole entry K328M): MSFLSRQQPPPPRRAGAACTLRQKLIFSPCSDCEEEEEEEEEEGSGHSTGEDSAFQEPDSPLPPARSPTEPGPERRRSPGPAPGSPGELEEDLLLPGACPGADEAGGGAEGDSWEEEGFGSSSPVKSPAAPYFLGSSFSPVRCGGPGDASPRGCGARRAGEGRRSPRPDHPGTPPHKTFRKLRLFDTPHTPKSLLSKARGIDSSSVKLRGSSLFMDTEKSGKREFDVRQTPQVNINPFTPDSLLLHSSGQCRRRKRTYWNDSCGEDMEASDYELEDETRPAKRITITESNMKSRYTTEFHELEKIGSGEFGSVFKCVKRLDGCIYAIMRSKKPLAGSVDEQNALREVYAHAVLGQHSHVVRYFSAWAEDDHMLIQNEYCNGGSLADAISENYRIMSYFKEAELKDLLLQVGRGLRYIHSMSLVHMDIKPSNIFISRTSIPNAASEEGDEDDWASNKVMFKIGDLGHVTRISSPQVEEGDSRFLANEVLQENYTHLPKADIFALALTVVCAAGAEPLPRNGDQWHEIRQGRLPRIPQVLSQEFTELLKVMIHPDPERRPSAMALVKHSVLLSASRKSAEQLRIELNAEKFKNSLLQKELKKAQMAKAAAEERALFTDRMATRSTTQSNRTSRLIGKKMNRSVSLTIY
Arbovirus anti: blocks arbovirus infection; arbovirus infection cell-based antiviral screen; inhibition, % at 10 µM; 0.37% of 200,000 active; in the data active means inhibition above about 30%
Hsp70 act: transcriptional activators of Hsp70 | HeLa Hsp70 promoter luciferase reporter, luminescence; scaled: vehicle 0, proteasome-inhibitor control 100% | activation, % at 10 µM | 0.04% of 200,000 active;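 active means activation above the mean across all tested compounds plus 3 SD, cutoff set per campaign, cut at about 5.5% in these data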
Each line names hits and unclear results; the compound was inactive in the other large screens; ! = not confirmed by another sample.

Cc1ccc(C(=O)NN2C(=O)C3C4C=CC(C5CC45)C3C2=O)cc1 (configuration not stated)	Efa HMGR inh 11
O=C(CSc1n[nH]c(=O)[nH]c1=O)c1ccc([N+](=O)[O-])cc1	Wee1 degr inh 12 (no result: PKD1 inh, Efa HMGR inh, Arbovirus anti, Hsp70 act)
N=C1C(c2nc3ccccc3[nH]2)=C(O)CN1c1ccc(F)cc1	Wee1 degr inh 9.7
O=c1[nH]ncc(N/N=C\c2cccs2)c1Cl	none
Cc1ccccc1Nc1nc(N)nc(CN2CCN(Cc3ccc4c(c3)OCO4)CC2)n1	Efa HMGR inh 17
CCN(C(=O)COC(=O)c1cc(-c2cccs2)nc2ccccc12)C1CCS(=O)(=O)C1 (configuration not stated)	none
CCOC(=O)c1[nH]c2ccccc2c1NC(=S)Nc1cccc(C)c1	Wee1 degr inh 9.3
CCOC(=O)c1cnn(-c2cc(C)nc3c(-c4ccccc4)cnn23)c1N	Wee1 degr inh 11
O=C(O)c1cc(N/N=C/c2ccc(OCc3ccccc3)cc2)ccc1Cl	Arbovirus anti 39
Cc1ccc(C)c2[nH]c(=O)c(CN(Cc3nnnn3C3CCCCC3)CC3CCCO3)cc12 (configuration not stated)	Wee1 degr inh 9.8
O=C(c1cc(Cl)ccc1Cl)N1CCN(c2ccccn2)CC1	none
CCSc1nnc(NC(=O)CSc2nnc(Cc3cccn3C)n2-c2ccc(F)cc2)s1	Arbovirus anti 33
CN(C)CCCNC(=O)c1cc(C(=O)c2ccc(F)cc2)c[nH]1	none
COc1ccc(NC(=O)Cn2c(=O)sc3ccccc32)cc1	none
CCOC(=O)c1nn(-c2cccc(Cl)c2)c2nc(Nc3ccccc3)cc(=O)n12	Arbovirus anti 34
CCOC(=O)Nc1ccc2c(c1)N(C(=O)N1CCN(C)CC1)c1ccccc1CC2	Efa HMGR inh 13
COc1ccc(/C(N)=N/OC(=O)c2cccs2)cc1	Wee1 degr inh 10.0 (no result: PKD1 inh, Efa HMGR inh, Arbovirus anti, Hsp70 act)
Cc1ccc(C(=O)NC2(C(Cl)Cl)N=C(c3ccccc3)N=C2N)cc1 (configuration not stated)	Efa HMGR inh 9.7
CSc1ccc(CN2CCN(C(=O)c3ccncc3)CC2)cc1	none
COC(=O)Cn1c(=O)sc2ccccc21	Wee1 degr inh 10
CCN(CC)S(=O)(=O)c1ccc(NC(=O)Cn2c(=O)sc3ccccc32)cc1	Wee1 degr inh 9.2
CN(CCO)c1cc(NCCCN2CCC(Cc3ccccc3)CC2)c2nonc2c1[N+](=O)[O-]	Efa HMGR inh 14
COc1ccc2[nH]c(C(=O)O)c(CCN3C(=O)c4cccc([N+](=O)[O-])c4C3=O)c2c1	none (no result: PKD1 inh, Efa HMGR inh, Arbovirus anti, Hsp70 act)
CC(C)(C)Nc1nc(Oc2ccc(=O)[nH]n2)nc(N2CCOCC2)n1	Wee1 degr inh 9.6
COc1cc(CC(NC(C)=O)C(=O)NC2CCN(c3c4c(nc5ncnn35)CCC4)CC2)cc(OC)c1 (configuration not stated)	none
O=C(Cn1c(=O)sc2ccccc21)Nc1ccccc1	none
Fc1ccccc1NC(=S)N/N=C/c1ccccc1Br	Wee1 degr inh 11
O=C(CSc1cccc[n+]1[O-])c1cc(Cl)ccc1Cl	none
CCOc1cc(C)c(Cl)cc1S(=O)(=O)NCCOC	Wee1 degr inh 9.5
CNC(=O)COC(=O)c1ccc(Cl)c(S(=O)(=O)N2CCCC2)c1	Wee1 degr inh 10
O=c1oc2ccccc2cc1N1CCOCC1	Wee1 degr inh 9.3
CCN(CC)S(=O)(=O)c1cccc(-c2nnc(SCc3nc4ccccc4s3)o2)c1	none
O=C(Nc1cccc(C(F)(F)F)c1)c1cccc(NS(=O)(=O)c2ccc(Br)c(C(=O)O)c2)c1	Efa HMGR inh 10
O=C(COC(=O)CN1C(=O)c2ccccc2C1=O)Nc1ccc(S(=O)(=O)N2CCCC2)cc1	Efa HMGR inh 12
O=C1NN(c2ccccc2)C(=O)/C1=C\c1ccc(-c2cc([N+](=O)[O-])ccc2O)o1	none
CC1=NN(c2nc(-c3ccc(C)cc3)cs2)C(=O)C1N=Nc1ccc(C(N)=O)cc1 (configuration not stated)	Wee1 degr inh 9.9
O=C(NNc1ccccc1[N+](=O)[O-])Nc1cccc(Cl)c1	none (no result: PKD1 inh, Efa HMGR inh, Arbovirus anti, Hsp70 act)
COC(=O)c1ccccc1NC(=O)N1CCN(C/C=C/c2ccccc2)CC1	Wee1 degr inh 10
CCN(CC)S(=O)(=O)c1cccc(C(=O)N[C@@H](C)c2nc3ccccc3[nH]2)c1	Wee1 degr inh 9.9
Fc1ccccc1N1CCN(c2nc(-c3cccs3)nc3ccccc23)CC1	none
COc1cc(/C=C(\C#N)c2nc3ccc(C)cc3[nH]2)cc([N+](=O)[O-])c1O	Arbovirus anti 44
COc1ccc(NC(=O)CN2CCCCC2)cc1	none
Cc1ccccc1-c1nnc(-c2ccccc2)o1	none
Cc1ccc(NC(=O)N2CCCC(C(=O)O)C2)cc1 (configuration not stated)	none (no result: PKD1 inh, Efa HMGR inh, Arbovirus anti, Hsp70 act)
CCOC(=O)/C=C/C(=O)OCC(=O)Nc1cccc(Br)c1	none
O=c1cc(C(F)(F)F)oc2c1ccc1ccccc12	none
Cc1ccc(-c2nnn(CC(=O)N(CC3CCCO3)C(C(=O)NC3CCCC3)c3ccc(O)cc3)n2)o1 (configuration not stated)	Wee1 degr inh 10
CCOC(=O)N/N=C\c1ccc([N+](=O)[O-])s1	Efa HMGR inh 11
NC(=O)CC1C(=O)N(c2ccc(F)cc2)C(=O)N1NC(=O)CCc1ccccc1 (configuration not stated)	none
Cc1ccc(S(=O)(=O)N2CCC(=O)N(C(COC(=O)Nc3ccccc3)Cc3ccccc3)CC2)cc1 (configuration not stated)	none
CCCC(C(=O)Nc1nccs1)c1ccccc1 (configuration not stated)	none
CCOC(=O)/C=C/C(=O)OCC(=O)Nc1ccc(C)cc1	Efa HMGR inh 11
C=CCNc1nc(Cl)nc(Nc2ccc(OC)cc2)n1	none
O=C(/C=C/c1ccccc1)NNC(=O)C1CC1	none
c1ccc(-c2nc3ccccc3nc2-c2ccccn2)nc1	none
CCOC(=O)/C(C#N)=C/Nc1ccsc1C(C)=O	none (no result: PKD1 inh, Efa HMGR inh, Arbovirus anti, Hsp70 act)
Cc1ccc([N+](=O)[O-])c(C(=O)N/N=C/c2cccs2)c1	none (no result: PKD1 inh, Efa HMGR inh, Arbovirus anti, Hsp70 act)
CC(C)NC(=O)c1cc2n(n1)C(C(F)(F)F)CC(c1ccco1)N2 (configuration not stated)	none
CC(C)OC(=O)Nc1ccc2c(c1)N(C(=O)N1CCN(C)CC1)c1ccccc1CC2	Wee1 degr inh 11 (no result: PKD1 inh, Efa HMGR inh, Arbovirus anti, Hsp70 act)
O=C(c1ccc(COc2ccccc2Cl)o1)N1N=C(C(F)F)CC1(O)C(F)F (configuration not stated)	Wee1 degr inh 11
CCOC(=O)c1nn(-c2ccccc2)c(C)c1C(C)=O	none
CC(C)Cc1csc(NC(=O)c2ccc(F)cc2)c1C(=O)O	Arbovirus anti 48
CC(C)C(OC(=O)c1cccs1)C(=O)NCc1ccc2c(c1)OCO2 (configuration not stated)	none
C[C@@H](C(=O)N1CCNCC1)n1cc(CCCN=C(N)N)nn1	none
Cc1cc(C)n(-c2nnc(C)n2/N=C/c2ccccc2O)n1	Wee1 degr inh 9.3
COc1cc2c(C(=O)O)c(C)n(CC(C)C)c2c2ccccc12	Arbovirus anti 54
CCOC(=O)C(NC(=O)NCc1ccc(OC)cc1)(OCC)C(F)(F)F (configuration not stated)	none
